Laboratory results: PubChem BioAssay (NCATS)
Records with an inconclusive call do not appear. The source made the active and inactive calls. Unless noted, how the calls were made is not given here.

Experiments:
[1] = Immunotoxin (HA22) sensitization/mitigation study. Vehicle arm (PBS) (AID 1159510); further: potency means the concentration at half of the fitted maximal effect
[2] = Immunotoxin (SS1P) sensitization/mitigation study. Vehicle arm (DMEM) (AID 1159513); further: potency means the concentration at half of the fitted maximal effect
[3] = High-throughput drug toxicity screening in the BPDCN cell line Gen2.2 (AID 1224824); details: Gen2.2 BPDCN cells; at 45.8 µM (top of the series);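 further: cells exposed to compounds for 48 h before reading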
Outline: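 Gen2.2, 500 cells/well, phenol red-free RPMI/10% FBS/Pen-Strep; 48 h cpd, 37 °C/5% CO2; CTG lum, 15 min RT. Norm: DMSO = 100%, bortezomib 9.2 uM final = 0%.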

[4] = High-throughput drug toxicity screening in the BPDCN cell line Cal-1 (AID 1224825); details: Cal-1 BPDCN cell viability, qHTS; at 45.8 µM (top of the series)
Outline: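 Exponentially growing Cal-1 cells, 500 per well in phenol red-free RPMI with 10% FBS, were exposed to compounds for 48 h at 37 °C, 5% CO2. Viability was read by CellTiter-Glo luminescence and normalised to DMSO (100%) and 9.2 uM bortezomib (0%).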

[5] = qHTS assay for measurement of the activity of small molecule inhibitors on Zika virus induced Caspase-3 activity in human astrocytoma cells (AID 1224859; active means well fitted inhibition curve with a large enough effect;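 further: plate controls were ZIKV-infected untreated cells for no effect and uninfected cells for full effect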)
Outline: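 Readout is luminescence from Caspase-Glo 3/7 added after a 6 h ZIKV infection (2 FFU/cell) of compound-pretreated (1 h) SNB-19 cells; data expressed as % inhibition versus uninfected and infected wells.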

[6] = qHTS Screen of the MIPE 4.0 Collection Against Ewings Sarcoma (RDES) (AID 1259252; active means well fitted inhibition curve with a large enough effect; further: potency means the concentration at half of the fitted maximal effect; nearly all actives have a fitted effect of over 35% in size)
Outline: (§1)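 Measured: ATP luminescence (CellTiter-Glo) 10 min after reagent addition, following 48 h drug treatment. Relative luciferase units converted to percent activity, with no-cell wells as full and DMSO wells as zero inhibition.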

[7] = qHTS Screen of the MIPE 4.0 Collection Against Ewings Sarcoma (EW8) (AID 1259255; active means well fitted inhibition curve with a large enough effect; further: potency means the concentration at half of the fitted maximal effect; nearly all actives have a fitted effect of over 35% in size)
Outline: as §1

[8] = qHTS assay for measurement of the activity of small molecule inhibitors on Zika virus induced Caspase-3 activity in human iPSC derived neural progenitor cells (hNPCs) (AID 1224857; active means well fitted inhibition curve with a large enough effect; further: % of control where 0% means no effect; nearly all actives have a fitted effect of over 65% in size)
Outline: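 Quantitative HTS format: human iPSC neural progenitors, 1 h compound pretreatment, ZIKV 2 FFU/cell for 6 h at 37 C. Percent inhibition derived from luminescent caspase-3/7 signal between uninfected and infected controls.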

Which results are given for `Cc1ccc(C(=O)N(CCCN)[C@@H](c2nc3cc(Cl)ccc3c(=O)n2Cc2ccccc2)C(C)C)cc1`?
Potency [1]: 3.7 nM (active); Potency [2]: 5.3 nM (active)

With `O=C(O)c1ccc2c(c1)nc(Nc1cccc(Cl)c1)c1ccncc12` as the molecule, how does the Potency [1] read?
The Potency was 5260 nM (active).

What about the Potency [2] of the same molecule?
Its Potency is 11800 nM (active).

With `O=C(OCC#CCSc1nnc(-c2ccc3ccccc3c2)o1)c1cc2ccccc2s1` as the molecule, how does the Potency [1] read?
Its Potency is “inactive”.

And the Potency [2]?
Its Potency is “inactive”.

For `C[C@H](NC(=O)Cc1cc(F)cc(F)c1)C(=O)N[C@@H]1C(=O)N(C)c2ccccc2-c2ccccc21`, which Potency [1] is on record?
The Potency was “inactive”.

What about the Potency [2] of the same molecule?
The Potency was “inactive”.

With `CC(NC(=O)Cc1cc(F)cc(F)c1)C(=O)NC(C(=O)OC(C)(C)C)c1ccccc1` (centres undefined) as the molecule, how does the Potency [1] read?
Its Potency is “inactive”.

And the Potency [2]?
The Potency was “inactive”.

With `Cc1ccc(NC(=O)c2cccc(C(C)(C)C#N)c2)cc1Nc1ccc2ncn(C)c(=O)c2c1` as the molecule, how does the Potency [1] read?
Its Potency is 23500 nM (active).

And the Potency [2]?
Its Potency is 20900 nM (active).

For `Oc1cccc(-c2nc(N3CCOCC3)c3oc4ncccc4c3n2)c1`, which Potency [1] is on record?
Its Potency is 264 nM (active).

And the Potency [2]?
Its Potency is 93.5 nM (active).

With `Cn1c(Nc2ccc(C(F)(F)F)cc2)nc2cc(Oc3ccnc(-c4ncc(C(F)(F)F)[nH]4)c3)ccc21` as the molecule, how does the Potency [1] read?
The Potency was 11800 nM (active).

And the Potency [2]?
The Potency was 23500 nM (active).

For `COc1ccc2c(c[n+](C)c3c4cc5c(cc4ccc23)OCO5)c1OC`, which Potency [1] is on record?
Its Potency is 1320 nM (active).

What about the Potency [2] of the same molecule?
The Potency was 8330 nM (active).

What about the cell viability, % of control (lower = more cytotoxic) [3] of the same molecule?
The cell viability, % of control (lower = more cytotoxic) was 7.65%.

And the viability (% of control) [4]?
Its viability (% of control) is 3.4%.

What about the Potency [5] of the same molecule?
Its Potency is “inactive”.

What about the Potency [6] of the same molecule?
Its Potency is 4690 nM (active).

What about the Potency [7] of the same molecule?
Its Potency is 7430 nM (active).

With `COc1c(Cl)cc2c([nH]c3cnccc32)c1NC(=O)c1cccnc1C` as the molecule, how does the Potency [1] read?
The Potency was “inactive”.

And the Potency [2]?
The Potency was “inactive”.

With `Cc1nc2cnc3ccc(C#Cc4cccnc4)cc3c2n1-c1ccc(C(C)(C)C#N)cc1` as the molecule, how does the Potency [1] read?
The Potency was 1870 nM (active).

What about the Potency [2] of the same molecule?
Its Potency is 132 nM (active).

What does the source list for `COc1cc2nc(N3CCCN(C)CC3)nc(NC3CCN(Cc4ccccc4)CC3)c2cc1OC`?
Potency [1]: 2090 nM (active); Potency [2]: 13200 nM (active)

Which Potency [1] does the source give for `CC1CC(C)C(=O)C(C(O)CC2CC(=O)NC(=O)C2)C1` (centres undefined) here?
The Potency was 54 nM (active).

What about the Potency [2] of the same molecule?
The Potency was 191 nM (active).

What does the source list for `NC(=O)c1ccc(-c2nc(-c3ccc4c(c3)OCO4)c(-c3ccccn3)[nH]2)cc1`?
Potency [1]: inactive; Potency [2]: inactive

For `Nc1ccc(C(=O)c2cc3c(ccc4ccccc43)[nH]2)cc1`, which Potency [1] is on record?
Its Potency is 743 nM (active).

What about the Potency [2] of the same molecule?
Its Potency is 1180 nM (active).

For `O=C(NOC[C@H](O)CO)c1ccc(F)c(F)c1Nc1ccc(I)cc1F`, which Potency [1] is on record?
Its Potency is “inactive”.

What about the Potency [2] of the same molecule?
The Potency was “inactive”.

Which results are given for `C#Cc1cccc(Nc2ncnc3cc(OC)c(OCCCCCCC(=O)NO)cc23)c1`?
Potency [1]: 132 nM (active); Potency [2]: 526 nM (active)

Which Potency [1] does the source give for `CCC1(Cc2ccc(N)cc2)CCC(=O)NC1=O` (centres undefined) here?
Its Potency is “inactive”.

What about the Potency [2] of the same molecule?
Its Potency is “inactive”.

With `COc1ccc2c(c1)CN(C)CC2c1ccc(Cl)c(Cl)c1` (centres undefined) as the molecule, how does the cell viability, % of control (lower = more cytotoxic) [3] read?
The cell viability, % of control (lower = more cytotoxic) was 41%.

And the viability (% of control) [4]?
Its viability (% of control) is 12.2%.

And the Potency [8]?
Its Potency is “inactive”.

And the Potency [5]?
The Potency was “inactive”.

What does the source list for `C=C1C[C@H]2[C@H]3CCC(=O)[C@@]3(C)CC[C@@H]2[C@@]2(C)C=CC(=O)C=C12`?
cell viability, % of control (lower = more cytotoxic) [3]: 12.4%; viability (% of control) [4]: 32.6%; Potency [8]: inactive; Potency [5]: inactive
